A short description of assay [1]: Cell Viability - BJ (AID 421; calls by dose curve;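 note: potency is the fitted concentration of half-maximal effect; cells exposed to compound for 40 hours at 37 °C before readout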). The note with it: BJ fibroblast viability, qHTS. In outline:
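Cytotoxicity as drop in intracellular ATP (CellTiter-Glo, 20 min RT) after 40 hr compound exposure of BJ fibroblasts at 37 °C. Titrations scaled between DMSO and 100 uM tamoxifen, Hill-fitted for AC50.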
Background: Quantitative high-throughput screening tests each substance at several concentrations.

Assay [2] is described as follows: Cell Viability - HUV-EC-C (AID 542).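 Note: cells exposed to compound for 40 hours; % is set by controls: 0 for no effect and ±100 for the full control effect; nearly all actives have a fitted effect of over 35% in size.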 The note with it: HUV-EC-C endothelial cell viability, qHTS; series mostly up to 92.2 µM. In outline: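 Concentration-dependent ATP loss in HUV-EC-C cells is the measure. Exposure lasts 40 hr at 37 °C; luminescence follows CellTiter-Glo addition, and Hill fits give AC50.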
Assay [3] is described as follows: Cell Viability - H-4-II-E (AID 543).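 Note: cells exposed to compound for 40 hours; nearly all actives have a fitted effect of over 35% in size.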 Note: potency is the fitted concentration of half-maximal effect. The settings on record: H-4-II-E rat hepatoma viability; series mostly up to 92.2 µM. The gist of the method: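 AC50 from Hill-modelled qHTS concentration-response curves. H-4-II-E rat hepatoma cells in complete medium, 40 hr exposure at 37 °C, viability by CellTiter-Glo ATP luminescence.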
A short description of assay [4]: Cell Viability - Mesenchymal (AID 546).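 Note: cells exposed to compound for 40 hours before reading.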 Note: potency is the fitted concentration of half-maximal effect. The settings on record: mesenchymal cells viability, qHTS; activity change, negative = cytotoxicity: at 91.7 µM (top of the series). The gist of the method: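 In this qHTS cytotoxicity format, glomerulus-derived human mesenchymal kidney cells received compound for 40 hr, then luciferase-based ATP quantitation. Concentration-response data were fitted with the Hill equation.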

Assay [5] is described as follows: Cellular Toxicity (caspase-3) Jurkat (AID 655).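 Note: cells exposed to compound for 16 h at 37 °C before reading.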 Note: potency is the fitted concentration of half-maximal effect. The settings on record: Jurkat caspase-3 activation, luminescence; caspase-3 activation: at 92.2 µM (top of the series), DMSO = 0%, tamoxifen = 100%. In outline: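 Jurkat cells (5000/well) in complete medium were treated with compounds for 16 hr at 37 °C, then Caspase-Glo 3/7 luminescence was read after 20 min at room temperature. Data normalized to DMSO (basal) and 100 uM tamoxifen (100%); AC50 from Hill fit.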

Assay [6] can be described thus: Cell Viability - LYMP2-001 (AID 921). Note: nearly all actives have a fitted effect of over 70% in size. Note: potency is the fitted concentration of half-maximal effect. The settings on record: LYMP2-001 lymphoblastoid cell viability; series mostly up to 92.2 µM. In outline:
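Human lymphoblastoid cells (Coriell), 2500 per well, were preincubated 5 hr at 37 C, then exposed to compounds in complete medium for 24 hr at 37 C. Cellular ATP was read by CellTiter-Glo luminescence; AC50 from Hill fits of concentration-response data.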

The nature of assay [7]: MultiTox-Fluor Cytotoxicity Assay - LYMP1-001 - Dead Cells (AID 946). Note: potency is the fitted concentration of half-maximal effect. The settings on record: LYMP1-001 lymphoblastoid cells, dead-cell protease fluorescence; series mostly up to 92.2 µM. In outline: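 Cytotoxicity as increased dead-cell protease fluorescence (bis-AAF-R110, 485/520 nm), read 60 min after MultiTox-Fluor reagent. Human lymphoblastoid line exposed 16 h; Hill-fitted AC50, with DMSO as 0% and 15 uM tetraoctylammonium bromide as 100%.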

Assay [8] is described as follows: MultiTox-Fluor Cytotoxicity Assay - LYMP1-001 - Live Cells (AID 947).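 For activity change, negative = cytotoxicity: 0% = DMSO only and full inhibition = tetraoctylammonium bromide control.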 Note: potency is the fitted concentration of half-maximal effect. The settings on record: LYMP1-001 lymphoblastoid cells, live-cell protease fluorescence viability; series mostly up to 92.2 µM.
A short description of assay [9]: Cell Viability - LYMP1-003 - Assay at 40 hr (AID 964). Note: nearly all actives have a fitted effect of over 60% in size. Note: potency is the fitted concentration of half-maximal effect. The note with it: LYMP1-003 lymphoblastoid viability; series mostly up to 92.2 µM. In outline:
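Acute toxicity is scored as a concentration-dependent loss of intracellular ATP in LYMP1-003 cells (2500/well, complete medium) after 40 hr at 37 C, measured by CellTiter-Glo luminescence; AC50 values derive from standard Hill modelling.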

Assay [10] in a line: Cell Viability - LYMP2-011 (AID 969). Note: nearly all actives have a fitted effect of over 60% in size. Note: potency is the fitted concentration of half-maximal effect. The settings on record: LYMP2-011 lymphoblastoid cells viability; series mostly up to 92.2 µM. The gist of the method:
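Cells seeded at 2500 per well rest 5 hr before compound addition, then incubate 24 hr at 37 C. CellTiter-Glo reagent is added for 30 min at room temperature before luminescence detection.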

Assay [11] in a line: Cell Viability - LYMP2-013 (AID 970). Note: nearly all actives have a fitted effect of over 55% in size. Note: potency is the fitted concentration of half-maximal effect. The note with it: LYMP2-013 lymphoblastoid cells viability; series mostly up to 92.2 µM. The gist of the method: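 In complete culture medium, human lymphoblastoid cells were dosed for 24 hr at 37 C, with tetraoctylammonium bromide (6.4pM to 92 uM) as positive control. Viability reflects luciferase-based ATP signal; AC50 derived from concentration-response curves.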

Assay [12] can be described thus: Cell Viability - LYMP2-015 (AID 971). Note: nearly all actives have a fitted effect of over 55% in size. Note: potency is the fitted concentration of half-maximal effect. The note with it: LYMP2-015 lymphoblastoid cell viability; series mostly up to 92.2 µM. The gist of the method: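 AC50 values reflect Hill-model fits of ATP-based luminescence (CellTiter-Glo) from a human lymphoblastoid line, 2500 cells/well, treated 24 hr at 37 C.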
Assay [13] is described as follows: Cell Viability - LYMP2-017 (AID 972). For activity change, negative = cytotoxicity: % is set by controls: 0 for no effect and ±100 for the full control effect. Note: nearly all actives have a fitted effect of over 55% in size. Note: potency is the fitted concentration of half-maximal effect. The note with it: LYMP2-017 lymphoblastoid cell viability; series mostly up to 92.2 µM. The gist of the method:
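In this qHTS format, lymphoblastoid cells in complete medium receive test compound for a day at 37 C before ATP content is quantified by luciferase luminescence. Reported AC50 figures come from standard Hill-equation curve fitting.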

Assay [14] in a line: Cell Viability - LYMP2-025 (AID 976).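 For activity change, negative = cytotoxicity: plate controls were DMSO only for no effect and tetraoctylammonium bromide control for full effect.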 Note: potency is the fitted concentration of half-maximal effect. The note with it: LYMP2-025 lymphoblastoid cell viability; series mostly up to 92.2 µM. In outline:
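Luminescent ATP readout after 24 hr treatment of a human lymphoblastoid line (LYMP2-025, 2500 cells/well, 37 C). Reagent developed 30 min at room temperature; AC50 fitted with the Hill equation.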

A short description of assay [15]: Cell Viability - LYMP2-007 (AID 979).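 For activity change, negative = cytotoxicity: 0% = DMSO only and the negative end = 92 µM tetraoctylammonium bromide.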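 Note: cells exposed to compound for 24 h before reading; nearly all actives have a fitted effect of over 60% in size.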 Note: potency is the fitted concentration of half-maximal effect. The note with it: LYMP2-007 lymphoblastoid cell viability; series mostly up to 92.2 µM. The gist of the method: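 Measured via luciferase-based ATP quantitation: lymphoblastoid cells, 24 hr compound exposure at 37 C, AC50 from Hill fits.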
Assay [16] is described as follows: Cell Viability - LYMP2-008 (AID 980). For activity change, negative = cytotoxicity: % is set by controls: 0 for no effect and ±100 for the full control effect. Note: nearly all actives have a fitted effect of over 60% in size. Note: potency is the fitted concentration of half-maximal effect. The settings on record: LYMP2-008 lymphoblastoid cell viability, qHTS; series mostly up to 92.2 µM. In outline:
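Measured: ATP-dependent luminescence, proportional to viable cell number, in human lymphoblastoid cells treated 24 hr with compound in complete culture medium. Values are AC50s from Hill-equation modelling of qHTS titrations.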

Assay [17] can be described thus: Cell Viability - LYMP2-014 (AID 983).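 For activity change, negative = cytotoxicity: plate controls were DMSO only for no effect and 92 µM tetraoctylammonium bromide for full effect.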 Note: nearly all actives have a fitted effect of over 50% in size. Note: potency is the fitted concentration of half-maximal effect. The settings on record: LYMP2-014 lymphoblastoid cells, viability qHTS; series mostly up to 92.2 µM. The gist of the method:
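Quantitative HTS in lymphoblastoid cells: 24 hr compound exposure, then CellTiter-Glo ATP luminescence. Positive control was tetraoctylammonium bromide, 6.4pM to 92 uM.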

A short description of assay [18]: Cell Viability - LYMP1-002 - Assay at 40 hr (AID 994). Note: nearly all actives have a fitted effect of over 60% in size. Note: potency is the fitted concentration of half-maximal effect. The note with it: LYMP1-002 lymphoblastoid cell viability; series mostly up to 92.2 µM. The gist of the method:
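Concentration-dependent ATP loss after 40 hr treatment at 37 C defined toxicity; AC50 values were obtained by fitting the standard Hill equation.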

A short description of assay [19]: Cell Viability - Jurkat (AID 426;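 active = dose-dependent loss of cell ATP signal giving a full or clear fitted curve, ranked by lower potency value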;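 note: potency is the fitted concentration of half-maximal effect; cells exposed to compound for 40 hours at 37 °C before ATP read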). The settings on record: qHTS. In outline: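 Cytotoxicity was scored as loss of cellular ATP, measured by luciferase-based luminescence, in Jurkat clone E6-1 cells after 40 h compound treatment; tamoxifen and doxorubicin served as positive controls.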
A short description of assay [20]: qHTS assay for environmental chemicals that activate the Aryl hydrocarbon Receptor (AhR) signaling pathway (AID 651777). For activation: % of control where 0% means no effect. Note: nearly all actives have a fitted effect of over 15% in size. Note: potency is the fitted concentration of half-maximal effect. The settings on record: 1A2-DRE human hepatoma cells, luciferase, 24 h; activation: hits give high values. In outline:
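Luminescence (One-Glo, 30 min, room temperature) reports AhR-driven luciferase in stably transfected human hepatoma cells bearing DRE and CYP1A2 promoter. Cells (1,200/well) were treated with compound for 24 hr at 37 C in qHTS format.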

Values joined by “and” are separate entries in the source; they are usually repeats but may differ in a detail not shown here. Equal values may be shown once. Results filed as inconclusive are left out. Values without a mark were called inactive. Active and inactive are the calls of the source. Unless noted, calls come from the whole dose curve; as a rule, active = well fitted curve in the direction sought with a large enough effect; inconclusive = small, poorly fitted or top-dose-only effect, or another doubt; inactive = no such curve, though single readings can be large; an effect the other way counts as inactive or inconclusive. Some results are limits rather than exact numbers.

On to `O=Cc1ccc(Cl)c(Cl)c1`, for which the Potency in [1] is above 92 µM. The Potency entry in assay [2], in [3], in assay [4], in assay [5], in [6] and in assay [7] was “inactive” each time. In addition, the Potency result in assay [8], in assay [9], in assay [10], in assay [11], in assay [12] and in assay [13] was “inactive” throughout. The Potency entry in assay [14], in assay [15], in assay [16], in [17] and in assay [18] was “inactive” in each case.
With `ClC1=C(Cl)C(Cl)(Cl)C(Cl)=C1Cl`, the Potency in assay [1] is above 92 µM; in assay [19] it was 1.88 µM (active); in assay [5], 0.316 µM (active). Moreover, the Potency entry in assay [2], in [3], in [4], in [7], in assay [8] and in [9] was “inactive” throughout. Further, the Potency result in assay [18] was “inactive”. For the same compound, the activation in [20] is 0.158% and 0.426%.
For `c1ccc2c(c1)-c1cccc3c1c-2cc1ccccc13`, the Potency in assay [1] was above 92 µM; in [19], above 92 µM; in [20] it was 7.08 µM (active). Also, the Potency entry in assay [2], in assay [5], in [6], in assay [7], in assay [8] and in assay [9] was “inactive” throughout. Besides, the Potency entry in [10], in [11], in assay [12], in [13], in assay [14] and in [15] was “inactive” each time. Besides, the Potency entry in [16], in assay [17] and in assay [18] was “inactive” throughout.
Take `CNc1ccc(O)cc1`: the Potency is 2.14 µM (active) in assay [19]; 20 µM (active) in [3]; 31.6 µM (active) in assay [4]; 3.16 µM (active) in assay [6]; 25.1 µM (active) in assay [7]; 31.6 µM (active) in assay [8]. Besides, the Potency in [9] was 25.1 µM (active); in assay [10], 6.31 µM (active); in [11] it was 6.31 µM (active); in [12], 5.01 µM (active); in [13], 3.98 µM (active); in assay [14], 10 µM (active). For the same compound, the Potency in assay [15] was 6.31 µM (active); in assay [16] it was 7.94 µM (active); in [17] it was 6.31 µM (active); in assay [18], 25.1 µM (active). Besides, the activation in assay [20] is 7.98%.
On to `O=[N+]([O-])c1cc([N+](=O)[O-])c2ccc(S(=O)(=O)O)cc2c1O`, for which the Potency in assay [1] and in assay [19] was above 92 µM each time. Besides, the Potency result in assay [2], in [3], in assay [4], in assay [5], in assay [6] and in [7] was “inactive” throughout. For the same compound, the Potency entry in [9], in assay [10], in [11], in [12], in assay [13] and in assay [14] was “inactive” throughout. Further, the Potency entry in assay [15], in assay [16], in assay [17] and in [18] was “inactive” in each case.
As to `CN1[C@H]2CC(OC(=O)[C@H](CO)c3ccccc3)C[C@H]1[C@H]1O[C@H]12` (stereo partly specified), the Potency in [1] and in [19] was above 92 µM each time. Further, the Potency result in [2], in assay [3], in assay [4], in [5], in assay [6] and in assay [7] was “inactive” each time. Further, the Potency entry in [9], in assay [10], in [11], in assay [12], in assay [13] and in assay [14] was “inactive” in each case. In addition, the Potency entry in assay [15], in [16], in assay [17] and in assay [18] was “inactive” in each case. The activation in assay [20] was -0.0972% and -0.778%.
For `Cc1cccc(O)c1C`, the Potency in assay [1] and in assay [19] was above 92 µM in each case. Also, the Potency result in [2], in assay [3], in [4], in [5], in assay [6] and in [7] was “inactive” throughout. Moreover, the Potency result in assay [8], in assay [9], in assay [10], in assay [11], in assay [12] and in assay [13] was “inactive” in each case. The Potency entry in assay [14], in [15], in assay [16], in assay [17] and in [18] was “inactive” throughout. Besides, the activation in assay [20] was -0.837%.

The values are drawn from PubChem BioAssay (NCATS).
